This is an account of results in PubChem BioAssay (NCATS).

Records with an inconclusive call do not appear. Entries that show only a call come without a potency. Activity calls are given as the source filed them. Calls come from the whole dose curve; as a rule, active = well fitted inhibition curve with a large enough effect; inconclusive = small, poorly fitted or top-dose-only effect; inactive = flat fitted curve, though single readings scatter.
Potency is the fitted concentration of half-maximal effect.

This assay in a line: P-glycoprotein substrates identified in KB-8-5-11 adenocarcinoma cell line, qHTS therapeutic library screen (AID 1346987). Note: nearly all actives have a fitted effect of over 65% in size. The conditions noted are these: KB-8-5-11 (P-gp overexpressing) viability, CellTiter-Glo, 72 h; series mostly up to 44.5 µM. The gist of the method: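 In this qHTS, P-gp-rich KB-8-5-11 cells received library compounds across a concentration range. Viability was quantified by luminescence after 72 h at 37 degree C.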
(In qHTS, concentration-response curves come from the screen itself.)
In the case of `CN(C)CC1CCn2c(c(C3=C(c4cn(C)c5ccccc45)C(=O)NC3=O)c3ccccc32)C1` (configuration not stated), the Potency is 16.4 µM (active). In the case of `C[C@H]1CO[C@@H]2Cn3cc(C(=O)NCc4ccc(F)cc4F)c(=O)c(O)c3C(=O)N12`, the Potency result is “inactive”. As to `CCCCNc1ncc2c(-c3ccc(S(=O)(=O)N4CCOCC4)cc3)nn(C3CCC(O)CC3)c2n1` (configuration not stated), the Potency was 7.31 µM (active). In the case of `Cc1ccc(-c2cn3c4c(sc3n2)CCCC4)cc1`, the Potency result is “inactive”. Same read-out and setting: then `Cc1ccc(CNc2ncnc3ccc(-c4ccc(CO)o4)cc23)o1`, with “inactive”; and `c1cnc2cc3c(cc2n1)[C@@H]1CNC[C@H]3C1`, with “inactive”; and `O=C1Cc2c([nH]c3ccc(Br)cc23)-c2ncccc2N1`, with “inactive”. As to `O=S(=O)(N[C@H]1CCCC[C@@H]1N1CCOCC1)c1ccc(Cl)cc1`, the Potency entry is “inactive”. `Cc1cc2occ(CN(C)CCN(C)Cc3cn(-c4cccc(C(F)(F)F)c4)c4ccccc34)c(=O)c2cc1C`: the Potency is 18.4 µM (active).

Consider `CN(C)CCn1cc(-c2ccc(F)cc2)c(-n2cccc2)n1`, for which the Potency entry is “inactive”. For `CN1CCC(NC(=O)c2cc(-c3c(O)cc(O)cc3Oc3ccc([N+](=O)[O-])cc3)on2)CC1`, the Potency was 11.6 µM (active). Turning to `CC(C)(C)[C@H](NC(=O)c1ccc(N)c(Cl)c1)C(=O)N1CCC[C@H]1C(=O)N[C@H](C#N)CC(=O)O`, the Potency entry was “inactive”. For `CCCCC1CCC(c2nc(-c3ccncc3)no2)CC1` (configuration not stated), the Potency result is “inactive”.

With `CCC(C)C(C(=O)OCC[N+](C)(CC)CC)c1ccccc1` (configuration not stated), the Potency entry is “inactive”. On the same count and under the same terms, then `CC(C)(C)NC(=O)[C@H]1CC[C@H]2[C@@H]3CC=C4C=C(C(=O)O)CC[C@]4(C)[C@H]3CC[C@]12C`, with “inactive”. With `Cc1cc(NC(=O)NCCN2CCC(O)(Cc3ccccc3)CC2)c2ccccc2n1`, the Potency result was “inactive”. With `Cn1ncc(Cl)c1-c1cc(C(=O)NC(CN)Cc2ccc(F)c(F)c2)oc1Cl` (configuration not stated), the Potency was 14.6 µM (active). Regarding `C=C1CC2C3CCC4=CC(=O)C=C[C@]4(C)[C@@]3(F)[C@@H](O)C[C@]2(C)[C@@]1(O)C(=O)COC(C)=O` (some centres not stated), the Potency result was “inactive”. In the case of `COc1cc2c(Nc3cc(F)c(Cl)c(Cl)c3)ncnc2cc1OCC1CCCN(C)CCC1`, the Potency is 16.4 µM (active). For `CC1(NC(=O)c2ccc(C#Cc3cccc(F)c3)cn2)COC1`, the Potency entry was “inactive”. For `CC(C)NC(=O)COc1cccc(-c2nc(Nc3ccc4[nH]ncc4c3)c3ccccc3n2)c1`, the Potency was 8.2 µM (active).

For the compound `Cn1cc(-c2ccc(F)c(C(F)(F)F)c2)nc1C1CCN(c2ncnc3[nH]ncc23)CC1`, the Potency result was “inactive”. On to `CCC(C)(OC(C)=O)C(=O)O[C@H]1[C@H](OC(C)=O)[C@]2(CO)[C@H](O)[C@H](O)[C@]3(C)C(=CCC4[C@@]5(C)CC[C@H](O[C@@H]6O[C@H](C(=O)O)[C@@H](O)[C@H](O[C@@H]7OC[C@H](O)[C@H](O[C@@H]8OC[C@H](O)[C@H](O)[C@H]8O)[C@H]7O)[C@H]6O[C@@H]6O[C@H](CO)[C@@H](O)[C@H](O)[C@H]6O)C(C)(C)C5CC[C@]43C)[C@@H]2CC1(C)C` (some centres not stated), for which the activity change, negative = cytotoxicity was -29% [at 9.29 µM] (inactive).

Turning to `CC[C@@H]1C[C@]1(NC(=O)[C@@H]1C[C@@H]2CN1C(=O)[C@H](C(C)(C)C)NC(=O)OCC(C)(C)CCCCc1cccc3c1CN(C3)C(=O)O2)C(=O)NS(=O)(=O)C1CC1`, the Potency result is “inactive”. On the same count and under the same terms, then `O=S(O)CO`, with “inactive”; and `O=C(NCCCNc1nc(Nc2cccc(CN3CCOCC3)c2)ncc1C1CC1)C1CCC1`, with 10.3 µM (active); and `CCc1c(Cl)c(O)c(Cl)c(O)c1C(=O)O[C@H]1[C@H](O)[C@H](OC)[C@H](OC/C2=C\C=C\C[C@H](O)/C(C)=C\[C@H](CC)[C@@H](O[C@@H]3OC(C)(C)[C@@H](OC(=O)C(C)C)[C@H](O)[C@@H]3O)/C(C)=C/C(C)=C/C[C@@H]([C@@H](C)O)OC2=O)O[C@@H]1C`, with “inactive”. For the compound `CC(C)(C)c1ccc(-c2nc3c(N4CCN(Cc5ccc6nccnc6c5)CC4)cccc3[nH]2)cc1`, the Potency was 13 µM (active). For `COc1c(C)cnc(Cn2cc(C#CCC(C)(C)O)c3c(Cl)nc(N)nc32)c1C`, the Potency was 0.0326 µM (active). On to `CC(=O)OC(C)(C)/C=C/C(=O)C(C)(O)C1C(O)CC2(C)C3CC=C(C(C)(C)C(=O)O)C(CC(=O)O)C3(C)C(=O)CC12C` (configuration not stated), for which the Potency result is “inactive”. For the compound `Cc1ccc(C(=O)Nc2ccc(CN3CCN(C)CC3)c(C(F)(F)F)c2)cc1C#Cc1cnc2[nH]ncc2c1`, the Potency was 20.6 µM (active). Consider `COc1ccccc1C(=O)Nc1cc2c(cc1N1CCCC1)n(C)c(=O)n2C`, for which the Potency was 18.4 µM (active).
